Inconclusive results are not listed. Entries that show only a call come without a potency. Activity calls are given as the source filed them. Calls come from the whole dose curve; as a rule, active = well fitted activation curve with a large enough effect in the signal ratio in the repeat runs (not every such curve was filed as active); inconclusive = weak or mixed curves, or effect the other way; inactive = no such curve, though single readings can be large or run the other way; the % refers to the signal ratio.

In this assay the target is Peroxisome proliferator-activated receptor gamma (Homo sapiens) (UniProt P37231). The experiment in a line: qHTS assay to identify small molecule agonists of the peroxisome proliferator-activated receptor gamma (PPARg) signaling pathway (AID 743094). The conditions noted are these: HEK293H PPARg-UAS-bla, beta-lactamase FRET ratio, 17 h; series mostly up to 57 µM. The text has this: U.S. Tox21 Program National Center for Advancing Translational Sciences [NCATS] NIH Chemical Genomics Center [NCGC] U.S. Environmental Protection Agency [EPA] National Institutes of Environmental Health Sciences [NIEHS] National Toxicology Program [NTP] U.S. Food and Drug Administration [FDA] Tox21 Assay Overview: The peroxisome proliferator-activated receptors (PPARs) are lipid-activated transcription factors of the nuclear receptor superfamily with three distinct subtypes namely PPAR alpha, PPAR delta (also called PPAR beta) and PPAR gamma (PPARg). All these subtypes heterodimerize with Retinoid X receptor (RXR) and these heterodimers regulate transcription of various genes. PPAR-gamma receptor (glitazone receptor) is involved in the regulation of glucose and lipid metabolism. To identify the compounds that activate PPAR-gamma signaling, GeneBLAzer PPAR gamma UAS-bla HEK293H cell line (Invitrogen, Carlsbad, CA, USA) containing a beta-lactamase reporter gene under control of the control of an upstream activator sequence (UAS) stably integrated into HEK293H cells was used to screen Tox21 compound library.
Peroxisome proliferator-activated receptor gamma (Homo sapiens), sequence (P37231 whole entry, looked up): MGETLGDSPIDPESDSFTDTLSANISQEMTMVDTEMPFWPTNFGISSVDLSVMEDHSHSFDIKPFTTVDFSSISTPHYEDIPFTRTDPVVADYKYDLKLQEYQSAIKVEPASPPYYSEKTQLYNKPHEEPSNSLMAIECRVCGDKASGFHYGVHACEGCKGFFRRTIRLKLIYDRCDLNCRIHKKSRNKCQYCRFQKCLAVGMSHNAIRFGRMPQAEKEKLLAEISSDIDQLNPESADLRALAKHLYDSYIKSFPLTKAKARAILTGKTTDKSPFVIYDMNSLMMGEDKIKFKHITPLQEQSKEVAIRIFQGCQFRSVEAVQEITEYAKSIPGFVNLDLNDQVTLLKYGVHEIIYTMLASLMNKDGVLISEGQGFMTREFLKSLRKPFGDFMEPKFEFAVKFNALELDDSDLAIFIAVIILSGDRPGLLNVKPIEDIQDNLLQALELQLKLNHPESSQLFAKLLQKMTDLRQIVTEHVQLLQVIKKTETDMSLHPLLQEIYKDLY
Tox21 Assay Protocol Summary: PPARg-bla cells were dispensed at 3000 cells/6uL/well in 1536-well black wall/clear bottom plates using a Multidrop Combi (Thermo Fisher Scientific, Waltham, MA) dispenser. After the assay plates were incubated at 37C and 5% CO2 for 5 h, 23 nL of compounds dissolved in DMSO, positive controls or DMSO only was transferred to the assay plate by a Pintool station (Kalypsys, San Diego, CA). The assay plates were incubated at 37C for 17 h. After 1 uL of LiveBLAzerTM B/G FRET substrate was added using a Bioraptr Flying Reagent Dispenser (FRD) workstation (Beckman Coulter, Indianapolis, IN, USA), the plates were incubated at room temperature for 1 h, and fluorescence intensity was measured by an Envision plate reader (PerkinElmer, Shelton, CT).
Take `Cc1cc2c(OCC(CNC(C)(C)C)OC(=O)c3ccccc3)cccc2[nH]1` (stereo not given): the Potency entry was “inactive”.

Consider `CN1CCCN=C1COC(=O)C(O)(c1ccccc1)C1CCCCC1` (stereo not given), for which the Potency result is “inactive”.

Turning to `Oc1ccc(Cl)c2cccnc12`, the Potency result was “inactive”.

On to `CCOC(=O)OC(C)OC(=O)[C@@H]1N2C(=O)[C@@H](NC(=O)[C@H](N)c3ccccc3)[C@H]2SC1(C)C` (stereo not given in full), for which the Potency entry was “inactive”.

In the case of `O=C1c2ccccc2C(=O)N1CCc1noc(-c2ccc(CN3CCCCCC3)s2)n1`, the Potency entry was “inactive”.

Take `O=C(CCCN1CC=C(n2c(=O)[nH]c3ccccc32)CC1)c1ccc(F)cc1`: the Potency entry is “inactive”.

Take `O=[N+]([O-])c1ccc(Nc2ccc(Nc3ccccc3)c(S(=O)(=O)O)c2)c([N+](=O)[O-])c1`: the Potency result is “inactive”.

Regarding `C=C(C)C(=O)OCCCCCCCCCCCCC`, the Potency result was “inactive”.

Regarding `C=Cc1ccc(S(=O)(=O)O)cc1`, the Potency entry was “inactive”.

Take `COC(=O)CS`: the Potency entry is “inactive”.

Turning to `O=C=Nc1cccc(C(F)(F)F)c1`, the Potency entry was “inactive”.

In the case of `CCC1NC(=O)c2cc(S(N)(=O)=O)c(Cl)cc2N1` (stereo not given), the Potency result was “inactive”.

On to `COc1cc(N)c(Cl)cc1C(=O)NC1CCN(CCCOc2ccc(F)cc2)CC1OC` (stereo not given), for which the Potency result was “inactive”.

For the compound `CC(=O)N/N=C/c1ccc([N+](=O)[O-])o1`, the Potency result was “inactive”.

Consider `Cc1ccccc1S`, for which the Potency entry is “inactive”.

Consider `CC(C)=CCC/C(C)=C/CC/C(C)=C/CCC(=O)OC/C=C(\C)CCC=C(C)C`, for which the Potency result is “inactive”.

`COc1ccccc1NC(=O)c1cc2ccccc2cc1O`: the Potency entry was “inactive”.

Turning to `CN(C)CCN1C(=O)c2ccccc2N(C)c2ccccc21`, the Potency entry is “inactive”.

For the compound `O=C1c2ccccc2C(=O)C1c1nc2ccccc2c(Br)c1O`, the Potency entry is “inactive”.

In the case of `Clc1ccc(Nc2nnc(Cc3ccncc3)c3ccccc23)cc1`, the Potency result was “inactive”.

`CC(C)COCC(CN(Cc1ccccc1)c1ccccc1)N1CCCC1` (stereo not given): the Potency entry was “inactive”.

On to `C(=C\c1ccccc1)/c1ccccc1`, for which the Potency result was “inactive”.

In the case of `C/C=C/C=C/C=O`, the Potency result was “inactive”.

As for `OCCN1CCN(CCCN2c3ccccc3Sc3ccc(Cl)cc32)CC1`, the Potency entry is “inactive”.

For `CC(CN(C)C)C(C)(O)Cc1ccc(Cl)cc1` (stereo not given), the Potency result was “inactive”.

As for `CC1CC(C)C(=O)C1=O` (stereo not given), the Potency result was “inactive”.

For the compound `CN1C(=O)OC(C)(C)C1=O`, the Potency result was “inactive”.

`C[C@]12CC[C@@H]3c4ccc(O)cc4CC[C@H]3[C@@H]1CC[C@@H]2OC(=O)CCC1CCCC1`: the Potency result is “inactive”.

For the compound `CC=C(Cl)Cl`, the Potency entry was “inactive”.

For the compound `CCCCOc1ccc(OCCCN2CCOCC2)cc1`, the Potency result is “inactive”.

As to `CC(=O)c1ccc([N+](=O)[O-])cc1`, the Potency entry is “inactive”.

Consider `CCOC(C)=O`, for which the Potency entry was “inactive”.

For the compound `C=CCc1ccccc1OCC(O)CNC(C)C` (stereo not given), the Potency result is “inactive”.

Consider `C=CC(C)(CCC=C(C)C)OC(=O)CC(C)C` (stereo not given), for which the Potency result is “inactive”.

On to `CC(=O)[C@H]1[C@H](C#N)C[C@H]2[C@@H]3CC=C4C[C@@H](O)CC[C@]4(C)[C@H]3CC[C@@]21C`, for which the Potency result was “inactive”.

As to `O=C1C(=O)c2ccccc2C(O)=C1C1CCC(c2ccc(Cl)cc2)CC1` (stereo not given), the Potency entry was “inactive”.

Turning to `COc1cc(C(=O)NCCCCCC(=O)O)cc(OC)c1OC`, the Potency entry is “inactive”.

With `CC(=O)OCC(=O)NCCCOc1cccc(CN2CCCCC2)c1`, the Potency result was “inactive”.

In the case of `O=C1NCCN1CCO`, the Potency entry is “inactive”.

On to `CC(=O)OCCN(CCOC(C)=O)c1ccc(N=Nc2ccc([N+](=O)[O-])cc2C#N)cc1`, for which the Potency entry was “inactive”.

For the origin of these results see PubChem BioAssay (Tox21).
